# Assay outcomes as filed in PubChem BioAssay.
# ADAM10 inh: human ADAM10 inhibitors, primary screen, biochemical, QFRET, HTS; Disintegrin and metalloproteinase domain-containing protein 10 (Homo sapiens), O14672; recombinant ADAM10, EDANS/DABCYL FRET peptide cleavage, 3 h; inhibition, % at 7 µM; actives 0.62% (n = 370,000); AID 720582, 2013;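 active = inhibition above a per-campaign cutoff equal to the mean of compounds falling between control-based bounds plus 3 SD, cut at about 20% in these data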
# GC-B act: human GC-B receptor activators, primary screen, HEK293 GC-B cells, cGMP TR-FRET, EC30 CNP; Atrial natriuretic peptide receptor 2 (Homo sapiens), P20594; 0% at EC30 CNP, 100% saturating CNP; activation, % at 10 µM; actives 0.11% (n = 370,000);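 active = activation at 10 µM reaching about 35% in either raw or pattern-adjusted values, limit read from the data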
# GC-A act: GC-A stimulated cGMP production enhancers – HEK293 GC-A cells, cGMP TR-FRET, EC30 ANP, primary screen | Atrial natriuretic peptide receptor 1 (Homo sapiens), P16066 | 0% at EC30 ANP, 100% saturating ANP | activation, % at 10 µM | actives 0.14% (n = 370,000) | AID 1671463, 2021; in the data active = activation above about 40%
# Target sequence (P16066 whole entry, looked up): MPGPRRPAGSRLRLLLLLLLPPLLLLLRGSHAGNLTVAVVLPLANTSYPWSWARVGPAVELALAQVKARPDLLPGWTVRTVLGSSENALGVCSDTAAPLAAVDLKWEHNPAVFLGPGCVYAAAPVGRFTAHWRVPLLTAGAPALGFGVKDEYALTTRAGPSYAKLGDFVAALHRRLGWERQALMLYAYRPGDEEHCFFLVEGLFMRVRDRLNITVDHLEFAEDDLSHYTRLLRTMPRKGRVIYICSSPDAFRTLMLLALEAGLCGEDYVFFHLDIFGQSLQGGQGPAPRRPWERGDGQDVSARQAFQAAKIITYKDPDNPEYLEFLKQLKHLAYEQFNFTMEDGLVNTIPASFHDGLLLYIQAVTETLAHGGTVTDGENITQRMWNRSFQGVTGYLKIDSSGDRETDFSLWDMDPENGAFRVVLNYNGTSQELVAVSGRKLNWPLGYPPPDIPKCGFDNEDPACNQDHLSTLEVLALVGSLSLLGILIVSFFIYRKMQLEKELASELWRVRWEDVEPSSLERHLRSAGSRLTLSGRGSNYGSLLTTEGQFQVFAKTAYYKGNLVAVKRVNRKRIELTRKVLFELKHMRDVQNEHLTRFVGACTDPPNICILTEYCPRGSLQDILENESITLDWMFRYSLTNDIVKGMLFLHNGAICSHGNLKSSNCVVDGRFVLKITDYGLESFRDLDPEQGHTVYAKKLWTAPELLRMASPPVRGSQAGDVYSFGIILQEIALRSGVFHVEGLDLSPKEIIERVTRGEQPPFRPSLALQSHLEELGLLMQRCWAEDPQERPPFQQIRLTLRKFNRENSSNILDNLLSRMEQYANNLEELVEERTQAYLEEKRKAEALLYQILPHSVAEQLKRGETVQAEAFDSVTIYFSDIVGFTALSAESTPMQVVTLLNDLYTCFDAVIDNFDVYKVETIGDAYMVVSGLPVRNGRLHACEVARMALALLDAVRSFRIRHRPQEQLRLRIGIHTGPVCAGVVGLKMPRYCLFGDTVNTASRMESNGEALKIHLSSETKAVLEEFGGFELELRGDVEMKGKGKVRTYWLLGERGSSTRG
# ADAM17 inh: ADAM17 inhibitors, primary screen, biochemical, QFRET; recombinant ADAM17, EDANS/DABCYL FRET peptide cleavage; inhibition, % at 6.95 µM; actives 0.83% (n = 370,000); AID 720648, 2013;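 active = inhibition above the mean of compounds lying between control limits plus 3 SD, set per campaign, cut at about 8.5% in these data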
# ADAM10 confirm: human ADAM10 inhibitors, confirmation, biochemical, QFRET, triplicate | shares compounds with ADAM10 inh | inhibition, % at 6.95 µM | ADAM10 QFRET peptide cleavage, EDANS fluorescence | actives 1% (n = 2,100);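 active = inhibition above about 20% chosen separately for each screening run, limit read from the data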
# ADAM17 counter: ADAM17 inhibitors, counter-screen for ADAM10 exosite inhibitor project, biochemical, QFRET, high throughput; shares compounds with ADAM10 inh; ADAM17 QFRET peptide cleavage, EDANS fluorescence; inhibition, % at 6.95 µM; actives 0.5% (n = 2,100); AID 743214, 2013;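 active = mean triplicate inhibition above the solvent-only control wells' mean plus 3 SD, cut at about 12% in these data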
# ADAM10 ctr: ADAM10 inhibitors, counter-screen for ADAM17 exosite inhibitor project, biochemical, FRET, human ADAM10; shares compounds with ADAM17 inh; recombinant ADAM10, EDANS/DABCYL FRET peptide cleavage, 3 h; inhibition, % at 6.95 µM; actives 47% (n = 2,900);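 active = mean inhibition over the triplicate runs exceeds the activity threshold set in the earlier primary screen, cut at about 20% in these data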
# ADAM17 confirm: ADAM17 inhibitors, hit retest, confirmation, biochemical, QFRET peptide cleavage | shares compounds with ADAM17 inh | recombinant ADAM17, EDANS/DABCYL QFRET peptide cleavage | inhibition, % at 6.95 µM | actives 65% (n = 2,900) | AID 743257, 2014;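 active = mean inhibition across replicates above the hit cutoff set in the primary screen, cut at about 8.5% in these data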
# Hits are given with their value; - = inactive; . = not tested or not shown. In the library only some 1.3% were active in any assay of this set; here they are far more common.
SMILES,ADAM10 inh,GC-B act,GC-A act,ADAM17 inh,ADAM10 confirm,ADAM17 counter,ADAM10 ctr,ADAM17 confirm
COc1cc(F)ccc1Oc1cccc2c1S(=O)(=O)N(C1CC1)C[C@@H](COCc1ccccc1)O2,29,-,-,11,-,-,27,17
OC(c1ccc(Cl)c(F)c1)c1ncc(-c2ccc(Oc3ccccc3)cc2)[nH]1 (centres undefined),-,-,-,-,.,.,.,.
COc1ccc(F)cc1-c1cc(NC=O)c2ncc(-c3cc(OC)c(OC)c(OC)c3)n2c1,-,-,-,-,.,.,.,.
CN=c1scc(-c2ccccc2F)n1/N=C/c1ccc(O)c(O)c1O,-,-,-,-,.,.,.,.
Cc1onc(-c2c(F)cccc2Cl)c1C(=O)OCC(=O)N(C)c1ccccc1,-,-,-,-,.,.,.,.
CCOC(=O)C1CCCN(C(=O)c2cccc(S(=O)(=O)N(C)c3ccc(OC)cc3)c2)C1 (centres undefined),-,-,-,-,.,.,.,.
O=C(CN1CCN(CC(=O)Nc2cccc(F)c2)CC1)Nc1ccc(-c2ccccc2)cc1,-,-,-,-,.,.,.,.
O=C(NCc1ccccc1)c1onc(CSc2ccc(Cl)cc2)c1C(=O)NCC1CC1,-,-,-,-,.,.,.,.
O=C(OCCOc1cccc(Cl)c1)C1CCN(S(=O)(=O)c2ccccc2)CC1,21,-,-,8.6,-,-,21,11
O=[N+]([O-])c1ccc(S(=O)(=O)Nc2ccc(-c3csc(-c4ccccc4)n3)cc2)cc1,34,-,-,17,-,-,34,17
CC(=O)c1sc(NC(=O)CSC(C)C(=O)Nc2cc(C)on2)nc1-c1ccccc1 (centres undefined),-,-,-,-,.,.,.,.
Cc1ccc([C@H]2N[C@]3(CCCN(Cc4ccc(C(F)(F)F)cc4)C3=O)[C@H]3C(=O)N(Cc4ccccc4)C(=O)[C@@H]23)cc1,28,-,-,12,-,-,34,20
CCCCNC(=O)C[C@H]1C[C@@]2(C(=O)OC)C(=C[C@H](C(C)(C)C)O[C@@H]2C)N(Cc2cccc3ccccc23)C1=O,29,-,-,15,-,-,26,17
CNC(=S)N(CCc1c(C)[nH]c2ccc(C)cc12)Cc1cccs1,22,-,-,9.8,-,-,-,10
Nc1cc(Cl)ccc1Oc1ccc2ccccc2c1,29.0,-,-,16.8,-,-,-,11.7
O=C(C1CCC(Cn2c(=S)[nH]c3ccccc3c2=O)CC1)N1CCN(c2ccccc2)CC1 (centres undefined),25,-,-,9.1,-,-,-,-
CC(C)(C)NC(=O)C(c1ccncc1)N(C(=O)Cn1nnc(-c2ccc(F)cc2)n1)c1ccccc1F (centres undefined),-,-,-,-,.,.,.,.
CC(=O)Nc1ccc(NC(=O)C2Cc3c(-c4cccc(C(C)=O)c4)ccnc3O2)cc1 (centres undefined),-,-,-,-,.,.,.,.
COC(=O)C1=C(C)N(Cc2cccc(C(F)(F)F)c2)C(=NCc2ccc(C(F)(F)F)cc2)NC1c1cccc(F)c1 (centres undefined),21,-,-,9.4,-,-,22,12
Cc1cccc(Oc2cc(NC(=O)c3ccccc3)cc([N+](=O)[O-])c2)c1,22,-,-,9.0,-,-,-,12
O=C(COC(=O)C12CC3CC(CC(C3)C1)C2)Nc1ccc(OC(F)F)cc1,26.7,-,-,15.4,-,-,24.1,11.8
O=S(=O)(Nc1ccc(-c2csc(-c3ccccc3)n2)cc1)c1ccccc1,-,-,-,-,.,.,.,.
C[C@H]1CN([C@@H](C)CO)C(=O)Cc2cc(NS(C)(=O)=O)ccc2O[C@@H]1CN(C)Cc1ccc(Cl)c(Cl)c1,-,-,-,-,.,.,.,.
Cc1ccc(C(=O)NCCSc2ccc(Cl)cc2)cc1S(=O)(=O)Nc1ccccc1,25,-,-,11,-,-,27,16
O=C(NCc1cccc(Cl)c1)c1ccc(S(=O)(=O)Nc2cccc(C(F)(F)F)c2)cc1,39,-,-,15,-,-,34,18
SMILES,ADAM10 inh,GC-B act,GC-A act,ADAM17 inh,ADAM10 confirm,ADAM17 counter,ADAM10 ctr,ADAM17 confirm
O=C(NO)c1ccc(OC(F)F)cc1,25,-,-,15,-,-,-,19
COc1ccc(C(C)=O)cc1Cn1c(C)c(C(=O)NCc2cccc(Cl)c2)sc1=O,-,-,-,-,.,.,.,.
O=C(COC(=O)c1cccc(NS(=O)(=O)c2ccc(F)c(F)c2)c1)NC(=O)NC1CCCCC1,28,-,-,13,-,-,-,10
COC(=O)[C@]12C[C@H](CC(=O)NCCCCc3ccccc3)C(=O)N(CCc3ccc(OC)c(OC)c3)C1=C[C@H](C(C)(C)C)O[C@@H]2C,27,-,-,9.0,-,-,24,13
Cc1oc2c(cc(NS(=O)(=O)c3cccs3)c3ccccc32)c1C(=O)OC(C)C,24,-,-,9.7,-,-,38,14
COc1ccc(OC)c(-c2csc(NC(=O)Cc3ccccc3)n2)c1,-,-,-,-,.,.,.,.
Cc1ccc(S(=O)(=O)N2CCC(=O)N([C@H](COCc3ccc(C(F)(F)F)cc3)C(C)C)CC2)cc1,-,-,-,-,.,.,.,.
COC(=O)c1cc2oc(C)cc2n1CC(=O)N(C)c1ccccc1,-,-,-,-,.,.,.,.
COc1ccc(N2CCC(CNC(=O)Nc3cccc(OC)c3)C2)cc1 (centres undefined),-,-,-,-,.,.,.,.
CC(=O)Nc1cccc(-c2ccnc3c2CC(C)(C(=O)Nc2cccc(Oc4ccccc4)c2)O3)c1 (centres undefined),25,-,-,9.6,-,-,20,15
Cc1cc2nc(C(C)(C)C)c(CC3CCCCC3)n2c(C)c1Br,-,-,-,-,.,.,.,.
Cc1ccc(NC(=O)c2cc(S(=O)(=O)Nc3ccc(C)cc3)cs2)cc1,27,-,-,10,-,-,45,19
